Results filed as inconclusive are left out. Values without a mark were called inactive. Activity calls are given as the source filed them. Calls come from the whole dose curve; as a rule, active = well fitted activation curve with a large enough effect; inconclusive = small, poorly fitted or top-dose-only effect; inactive = flat fitted curve, though single readings scatter.
Assay: Cell Proliferation Assay against the TMD8 Cell Line (Caspase readout at 16 hrs) (AID 651712)
Details: TMD8 lymphoma cells, caspase activation luminescence; series mostly up to 46.1 µM; caspase activation: at the top concentration
Procedure, shortened: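 Caspase-Glo luminescence measured apoptosis after a 16 h, 37 C compound exposure of TMD8 cells (500 cells/well, 5% FBS RPMI). DMSO set 0% and bortezomib at 9.2 uM final set 100% activity.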
With CCN(CC)CCCCNc1ncc2cc(-c3cc(OC)cc(OC)c3)c(NC(=O)NC(C)(C)C)nc2n1 the “caspase activation” value was -0.896%.
With COc1cc2nccc(Oc3ccc(NC(=O)C4(C(=O)Nc5ccc(F)cc5)CC4)cc3)c2cc1OC the Potency was 26.4 µM (active).
For CC(=O)c1c(C)c2cnc(Nc3ccc(N4CCNCC4)cn3)nc2n(C2CCCC2)c1=O, the Potency was 18.7 µM (active).
In the case of Cc1cc(Nc2cc(NC(=O)c3c(Cl)cccc3Cl)ccn2)nc(N)n1, the Potency is reported as 18.7 µM (active).
In the case of CC[C@H](CO)Nc1nc(NCc2ccccc2)c2ncn(C(C)C)c2n1, the Potency is reported as 0.935 µM (active).
In the case of CN(C)CCCN=c1c2ccccc2n(C)c2[nH]c(=O)n(C)c(=O)c12, the Potency is reported as 20.9 µM (active).
In the case of N#CCNC(=O)c1ccc(-c2ccnc(Nc3ccc(N4CCOCC4)cc3)n2)cc1, the Potency is reported as 5.26 µM (active).
For O=c1[nH]nc(Sc2ncc([N+](=O)[O-])s2)n1-c1ccc2c(c1)OCCO2, the “caspase activation” value was -8.38%.
In the case of O=C(c1ccc(Nc2nccc(-c3cc4ccccc4s3)n2)cc1)N1CCC(N2CCCC2)CC1, the “caspase activation” value is reported as 9.87%.
With COc1cc(C(C)C)c2c(c1)S(=O)(=O)N(COc1cc(=O)n3cccc(OCCN4CCCCC4)c3n1)C2=O the “caspase activation” value was 27.9%.
For CC(C)=CCCC(C)=CCCC(C)=CCSc1ccccc1C(=O)O, the “caspase activation” value was 4.59%.
With O=C(C=Cc1cccc(S(=O)(=O)Nc2ccccc2)c1)NO the Potency was 0.935 µM (active).
For CC(C)(C)OC(=O)Nc1ccc(-c2cc(C(=O)NCCCCCCC(=O)NO)no2)cc1, the Potency was 1.32 µM (active).
For Nc1ccc(C(=O)c2cc3c(ccc4ccccc43)[nH]2)cc1, the Potency was 26.4 µM (active).
For CC1(O)CC(c2nc(-c3ccc4ccc(-c5ccccc5)nc4c3)c3c(N)nccn23)C1 (centres undefined), the Potency was 26.4 µM (active).
In the case of Cn1c(=O)n(-c2ccc(C(C)(C)C#N)cc2)c2c3cc(-c4cnc5ccccc5c4)ccc3ncc21, the Potency is reported as 20.9 µM (active).
In the case of CC(C)(C)c1cc(NC(=O)Nc2ccc(-c3cn4c(n3)sc3cc(OCCN5CCOCC5)ccc34)cc2)no1, the “caspase activation” value is reported as 21.5%.
With Cc1ccc(C(N)=O)cc1Nc1nccc(-c2cn(C(C)C)c3cnccc23)n1 the Potency was 2.64 µM (active).
In the case of CC(=O)OCC(=O)[C@@]1(O)[C@H](C)C[C@H]2[C@@H]3C=C(C)C4=Cc5c(cnn5-c5ccccc5)C[C@]4(C)[C@@H]3[C@@H](O)C[C@@]21C, the Potency is reported as 20.9 µM (active).

— PubChem BioAssay (NCATS)
Potency is the fitted concentration of half-maximal effect.
